Measured values from PubChem BioAssay AID602449 (Sanford-Burnham Center for Chemical Genomics, 2012).
Screen size: about 360,000 compounds; about 5,000 (1.4%) were called active. This is one part of a sample in which actives are shown more often than they occur. A number with no mark means an inactive call.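 How the source made its calls: active means inhibition of 50% or more, scaled per plate between neutral and stimulator controls; inactive means the rest.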

Test: mitochondrial permeability transition pore inhibitors, primary screen, biochemical, isolated mouse mitochondria, absorbance (AID 602449);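 further: 0% = DMSO wells given calcium and 100% = 1 mM EGTA wells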
Settings: Ca2+ swelling absorbance, 30 min, at 10 µM, hits give high values

| Compound | inhibition |
| --- | --- |
| N#Cc1c(-c2cccs2)nc(SCC(=O)c2ccc(Br)cc2)[nH]c1=O | 53.9% (active) |
| Cc1ccc(NC(=O)c2cccc(S(=O)(=O)N3CCCc4ccccc43)c2)nc1 | -1.2% |
| NS(=O)(=O)c1ccc(NC(=S)N2CCCC2)cc1 | -0.2% |
| Cc1nc(SCC(=O)NC2CCCCC2C)c(C#N)c(C)c1C (stereo unspecified) | 0.8% |
| Cc1cc(C)c(C#N)c(SCC(=O)N(CC(C)C)C2CCS(=O)(=O)C2)n1 (stereo unspecified) | -1.7% |
| C=C1c2c(Cl)ccc(O)c2C(O)=C2C(=O)[C@]3(O)C(O)=C(C(N)=O)C(=O)[C@@H](N(C)C)[C@@H]3[C@@H](O)C12 (stereo partly specified) | 80.1% (active) |
| Cc1nc(Nc2ccccc2C)c2cnn(C)c2n1 | -0.2% |
| O=C(c1ccc(Br)o1)N(c1ccccn1)C1CCCCC1 | 8.3% |
| Cc1nn(C)cc1C(=O)NNC(=S)Nc1ccc(Cl)cc1 | 1.7% |
| CC(C)CC(=O)Nc1ccc(Cc2ccncc2)cc1 | 1.5% |
| CC(Oc1ccc(-c2ccccc2)c(F)c1)c1ccn(S(=O)(=O)c2cccc3ccccc23)n1 (stereo unspecified) | 1% |
| CCOC(=O)C1=C(CC)Nc2ccccc2N=C1N | 1.2% |
| CC(C)c1ccc(NC(=O)NC2CCCCC2)cc1 | 0.2% |
| COC(=O)[C@]1(S(=O)(=O)c2ccccc2)C[C@@H]2ON=C(c3ccc(OC)cc3)[C@@H]2C1 | 1% |
| O=C(NCc1ccncc1)C1CCN(C(=O)c2cccc(Cl)c2)CC1 | 0.5% |
| CC1CCC(N2CC(=O)N(Cc3ccc4c(c3)OCO4)C(c3ccc(F)cc3)C2=O)CC1 (stereo unspecified) | -0.9% |
| COc1ccc(S(=O)(=O)NCC2CCCN(C(=O)c3occc3C)C2)cc1 (stereo unspecified) | -0.5% |
| OCCC1CN(Cc2ccc3nsnc3c2)CCN1C1CCCC1 (stereo unspecified) | 2.1% |
| NC1=NC[C@@H](Cc2ccc(O)cc2)N1CC1CCCCC1 | 0.7% |
| COc1ccc(N(C)S(=O)(=O)c2ccc3c(c2)CC(C)N3C(=O)C2CC2)c(OC)c1 (stereo unspecified) | 0.9% |
| Cc1nc2c(OCC(=O)C(C)(C)C)cccn2c1N(C)Cc1cccs1 | 2.6% |
| O=S(=O)(O)c1cc2onnc2c2ccccc12 | 0.1% |
| CCc1nc2c(OCc3ccc(Cl)cc3Cl)cccn2c1N(C)C(=O)C(C)C | -3.5% |

| Compound | inhibition |
| --- | --- |
| CC(=O)Oc1ccc(OC(C)=O)c2c1C1C=CC2CC1 | -0.2% |
| CCCCC(=O)N(C)c1c(CC)nc2c(OCc3ccc(Cl)cc3Cl)cccn12 | -1.5% |
| CCc1cc2c(SCC(=O)Nc3ncc(Cl)c(C)c3Cl)ncnc2s1 | 46.1% |
| COC(=O)Nc1ncc(CN2C(=O)c3ccccc3C2=O)s1 | -1.2% |
| CC(=O)c1ccc(NC(=O)Nc2ccc([N+](=O)[O-])cc2C)cc1 | 94.4% (active) |
| COc1ccc2c(c1)c(=Cc1ccc(N(C)C)cc1)c1cc(-c3ccccc3)[n+](C)n12 | 80.7% (active) |
| CCN(CC)S(=O)(=O)c1ccc(N(C)Cc2ccc(C(F)(F)F)cc2)nc1 | 94% (active) |
| O=c1cc(O)c(-c2cccc(C(F)(F)F)c2)c(Cl)[nH]1 | 3.7% |
| CC(C)CC(COCc1ccc(Cl)cc1)N1CCN(C(=O)c2ccc(C(F)(F)F)cc2)CCC1=O (stereo unspecified) | -1.6% |
| C=CCC1(CC=C)CCCN1C(=O)c1cc(COc2ccc(-n3cncn3)cc2)on1 | 105% (active) |
| CC(NC(=S)Nc1ccccc1)C1COc2ccccc2O1 (stereo unspecified) | 83.4% (active) |
| O=C(COc1ncnc2ccccc12)NC(=O)NCc1ccccc1 | -0.1% |
| Cc1cc([N+](=O)[O-])ccc1NCc1cccc([N+](=O)[O-])c1 | 6.8% |
| CC(C)S(=O)(=O)c1csc(NC(=O)Nc2ccc(Cl)cc2)c1Cl | 88.8% (active) |
| N#Cc1cc([N+](=O)[O-])ccc1NC(=O)COC(=O)c1cnccn1 | -1.8% |
| O=C(Nc1cccc(-c2cccc(Cl)c2)c1)C1CCN(C2CCC2)CC1 | 65.4% (active) |
| Cc1c(Cl)cccc1NC(=O)[C@@]1(CC(=O)O)CC(/C=C/c2ccccc2)=NO1 | -0.3% |
| Clc1ccc(C2=CSC3=Nc4cccc5cccc(c45)N23)cc1 | 6.8% |
| Cc1noc(C)c1COC(=O)c1cc2ccccc2cc1O | 1% |
| COc1cccc(C(O)c2nc3ccccc3n2C)c1 (stereo unspecified) | -0.2% |
| CC(=O)N1c2ccc(S(=O)(=O)N3CCCC(C(=O)Nc4ccc(C)cc4C)C3)cc2CC1C (stereo unspecified) | 0.4% |
| COCC(C)n1c(C)cc(C(=O)CSc2cc(C)c3ccccc3n2)c1C (stereo unspecified) | 3.2% |
| CCN(CC)CCNCC(=O)Nc1ccc(Oc2ccccc2)cc1 | 1.8% |

| Compound | inhibition |
| --- | --- |
| COc1ccc2sc(N(CCCN(C)C)C(=O)c3ccc(S(=O)(=O)N(C)C4CCCCC4)cc3)nc2c1 | 82.5% (active) |
| Cc1ccc(C(=O)OCC(=O)NC2CCCCCCC2)cc1C | -1.2% |
| Cc1cccc(NC(=O)NC2(C)CCS(=O)(=O)C2)c1 (stereo unspecified) | -3.1% |
| CCCc1nc2scc(-c3ccc(C)cc3)c2c(=O)n1N | 89.9% (active) |
| Cc1ccc(-c2nc(-c3cccnc3)sc2CC(=O)Nc2ccc(C)c(Cl)c2)cc1 | 93.3% (active) |
| Cc1nc(CNS(=O)(=O)c2cc([N+](=O)[O-])ccc2C)cs1 | 0.4% |
| O=C(c1ccc(Cl)cc1)c1ccc(OCC(O)CN2CCCCC2)cc1 (stereo unspecified) | 96.3% (active) |
| Fc1ccc(COc2cccc(-c3n[nH]c(=S)o3)c2)cc1 | 8.5% |
| C[C@H]1CN([C@@H](C)CO)C(=O)CCCn2cc(nn2)CO[C@@H]1CN(C)S(=O)(=O)c1ccccc1C#N | -0.4% |
| Cc1ccc(Oc2cc(NC(=O)CCCn3nc(C)c([N+](=O)[O-])c3C)cc([N+](=O)[O-])c2)cc1 | 40.9% |
| Cc1ccc(C2(C(F)(F)F)N=C3Sc4cc(C)cc(C)c4N3C(=O)N2)cc1 (stereo unspecified) | 5.4% |
| CCOC(=O)N1CCN(C(=O)c2ccc3c(c2)N(Cc2ccc(C)cc2)CCS3)CC1 | 89% (active) |
| Cc1ccccc1N1CC(C(=O)Nc2ccc(S(=O)(=O)N3CCCC3)cc2)CC1=O (stereo unspecified) | -2.9% |
| CCCC1OC23CCCCC2C(C#N)(C#N)C1(C#N)C(=N)O3 (stereo unspecified) | 0.5% |
| O=S1(=O)CC(NCc2ccccc2)C(Nc2ccc(Cl)cc2)C1 (stereo unspecified) | -0.2% |
| CN(C)c1nc2n(c(=O)n1)CCO2 | -0.8% |
| COc1cnc(SCc2ccc(Cl)c(Cl)c2)nc1Cl | 0.4% |
| CC/C(=N\NC(=S)NC(C)C)c1ccc(OC(F)F)cc1 | 1.8% |
| Cc1cc(C)n2c(NCc3ccccc3)c(CC(C)C)nc2n1 | 0.4% |
| CS(=O)(=O)c1sc(C(=O)NC(=S)Nc2ccc(OC(F)(F)F)cc2)c2c1C=CCC2 | 53.1% (active) |
| CCCOCC(O)CC(CC)C(=O)NNC(=S)Nc1ccccc1 (stereo unspecified) | 1.7% |
| Oc1c(Cl)cc(Cl)c(Cl)c1Cc1c(O)c(Cl)cc(Cl)c1Cl | 80.8% (active) |
| Cc1ccc(-c2c[n+](=O)c3c(n2[O-])CCC3)cc1 | 0.3% |

| Compound | inhibition |
| --- | --- |
| O=C1CCC(C(=O)N2CCCCO2)CN1Cc1cccc(C(F)(F)F)c1 (stereo unspecified) | 0.5% |
| O=C(Nn1cnc2ccccc2c1=O)c1ccc(F)cc1Cl | 0.6% |
| CCc1nc2c(OCCOc3ccc(F)cc3)cccn2c1N(C)C(=O)c1ccccc1F | 0.6% |
| COc1cc(C)c(Cl)cc1S(=O)(=O)n1ccnc1 | 0.5% |
| CCc1cccc(NC(=S)N(CCN(C)C)C2CCN(C(C)C)CC2)c1 | -1.2% |
| Cc1ccc(C)c(NC(=O)C2CC(=O)N(C(C)C)C2)c1 (stereo unspecified) | -0.7% |
| c1csc(-c2nnc(COc3ncnc4sccc34)o2)c1 | 1.9% |
| Cc1ccc(S(=O)(=O)NCc2nc3ccccc3c(=O)n2N)cc1 | 1.2% |
| Nc1ncc(CN2CCCC(C(=O)Nc3ccc(-c4ccco4)cc3)C2)cn1 (stereo unspecified) | -0.6% |
| O=C(Nc1cccc(Br)c1)C1CC(=O)N(C2CCCC2)C1 (stereo unspecified) | -0.1% |
| COc1ccc(C(N)c2csc(NC(=O)Nc3cccc(C(F)(F)F)c3)n2)cc1 (stereo unspecified) | 0.9% |
| Cc1cc(C)cc(NS(=O)(=O)c2ccc(Oc3ncc(C(F)(F)F)cc3Cl)cc2)c1 | 50.8% (active) |
| COc1cccc(/C=C(/CC(=O)Nc2ccc(N3CCOCC3)cc2)c2nc3ccccc3s2)c1 | -0.3% |
| Cc1nc(N2CCN(c3ccccn3)CC2)c2c(C)c(C(=O)Nc3ccc(F)c(Cl)c3)sc2n1 | 16.7% |
| O=C(NC1C2CC3CC(C2)CC1C3)c1ccc(N2CCNCC2)c([N+](=O)[O-])c1 (stereo unspecified) | -2.4% |
| Cc1nnc(NC(=O)Cn2c(=O)sc3ccccc32)s1 | -2.7% |
| O=C(c1cc(-c2ccc(O)cc2)on1)N1CCOCC1 | -1.3% |
| COc1cc(C(=O)NCc2ccc3c(c2)cc(C)n3C)cc(OC)c1OC | 1.2% |
| C=CCn1c(N)cc(=O)nc1SCC(=O)Nc1cccc2ccccc12 | 0.1% |
| Cc1nn(-c2ccccc2)c2c1c(C)c(CCC(=O)NCC1CCCO1)c(=O)n2C (stereo unspecified) | 1.8% |
| O=C(NC(=O)c1cc(OCC(F)(F)F)ccc1OCC(F)(F)F)Nc1ccccc1 | 12.2% |
| O=C(CCN1C(=O)c2ccccc2C1=O)NNC(=O)c1ccc(Cl)cc1Cl | -0.8% |
